# Measurements published in the supplement of paper PMC4022240.
# ± gives the standard deviation.
# T1: HaloTag-ATRX ADD domain (163-292)
# T1 chain: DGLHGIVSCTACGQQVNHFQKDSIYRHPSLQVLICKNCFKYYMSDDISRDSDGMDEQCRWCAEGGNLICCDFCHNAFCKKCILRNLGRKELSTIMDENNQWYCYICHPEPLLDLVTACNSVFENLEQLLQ
# Key:
# Test in all cases: peptide microarray binding signal (635 nm), min-max normalized on array (fraction of array maximum); higher = stronger binding
# [1] = biological target: T1, HaloTag-ATRX ADD domain (163-292)
# Method: (§1)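 Histone 13-mer peptides were synthesized as cellulose conjugates with a C-terminal 20-atom PEG linker and printed in triplicate on nitrocellulose. The sequence given is the unmodified backbone; PTMs (Kme1/2/3, Kac, Sph/Tph, Rme/Rme2a/Rme2s, Rcit) are listed in the label and the 'peptide modifications' condition. Slides were probed at 4 °C for 1 h with biotin-labelled (HQ)5-HaloTag reader fusions (ATRX-ADD, ING2-PHD) then streptavidin-Alexa647, or with rabbit histone antibodies then anti-rabbit Alexa647. The mean 635 nm signal of the triplicate spots was scaled 0-1 between the lowest and highest values on each array.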
# [2] = biological target: HaloTag-ING2 PHD (mouse Ing2 200-280)
# Method: as §1
# [3] = biological target: anti-H3K4me3 antibody ab8580
# Method: as §1
# [4] = biological target: anti-H3K9me3 antibody ab8898
# Method: as §1
# [5] = peptide region: H2B 1-13, binder concentration: 1:2,000 dilution
# [6] = peptide region: H2B 1-13, binder concentration: 1:10,000 dilution
# [7] = peptide region: H2A 11-23, binder concentration: 1:2,000 dilution
# [8] = peptide region: H2A 11-23, binder concentration: 1:10,000 dilution
# [9] = peptide region: H2B 1-13, peptide modifications: H2BK5ac H2BS6ph, binder concentration: 1:2,000 dilution
# [10] = peptide region: H2B 1-13, peptide modifications: H2BK5ac H2BS6ph, binder concentration: 1:10,000 dilution
# [11] = peptide region: H2B 1-13, peptide modifications: H2BS6ph, binder concentration: 1:2,000 dilution
# [12] = peptide region: H2B 1-13, peptide modifications: H2BS6ph, binder concentration: 1:10,000 dilution
# [13] = peptide region: H2A 11-23, peptide modifications: H2AK13ac H2AK15ac, binder concentration: 1:2,000 dilution
# [14] = peptide region: H2A 11-23, peptide modifications: H2AK13ac H2AK15ac, binder concentration: 1:10,000 dilution
binder,measurement,setting,value
PEPAKSAPAPKKG [H2B 1-13 P E P A K S A P A P K K G],peptide microarray binding signal,"[1]; peptide region: H2B 1-13, binder concentration: 50 nM",0.00715 ± 0.00022
same,peptide microarray binding signal,"[1]; peptide region: H2B 1-13, binder concentration: 500 nM",0.00119 ± 0.0002
same,peptide microarray binding signal,"[2]; peptide region: H2B 1-13, binder concentration: 10 nM",0.00197 ± 0.00013
same,peptide microarray binding signal,"[2]; peptide region: H2B 1-13, binder concentration: 100 nM",0.00149 ± 7.7e-05
same,peptide microarray binding signal,[3]; [5],9.44e-05 ± 1e-06
same,peptide microarray binding signal,[3]; [6],0.000342 ± 7.5e-06
same,peptide microarray binding signal,[4]; [5],0.000257 ± 2.6e-05
same,peptide microarray binding signal,[4]; [6],0.000807 ± 2.9e-05
RAKAKTRSSRAGL [H2A 11-23 R A K A K T R S S R A G L],peptide microarray binding signal,"[1]; peptide region: H2A 11-23, binder concentration: 50 nM",0.00404 ± 4.2e-05
same,peptide microarray binding signal,"[1]; peptide region: H2A 11-23, binder concentration: 500 nM",0.00457 ± 5.4e-05
same,peptide microarray binding signal,"[2]; peptide region: H2A 11-23, binder concentration: 10 nM",0.003462 ± 3.2e-05
same,peptide microarray binding signal,"[2]; peptide region: H2A 11-23, binder concentration: 100 nM",0.00581 ± 0.00028
same,peptide microarray binding signal,[3]; [7],0.00125 ± 0.0004
same,peptide microarray binding signal,[3]; [8],0.000571
same,peptide microarray binding signal,[4]; [7],0.000257 ± 2.7e-06
same,peptide microarray binding signal,[4]; [8],0.000692 ± 7.3e-06
PEPAKSAPAPKKG [H2B 1-13 P E P A Kac Sph A P A P K K G],peptide microarray binding signal,"[1]; peptide region: H2B 1-13, peptide modifications: H2BK5ac H2BS6ph, binder concentration: 50 nM",0.00433 ± 0.00028
same,peptide microarray binding signal,"[1]; peptide region: H2B 1-13, peptide modifications: H2BK5ac H2BS6ph, binder concentration: 500 nM",0.00467 ± 0.0018
same,peptide microarray binding signal,"[2]; peptide region: H2B 1-13, peptide modifications: H2BK5ac H2BS6ph, binder concentration: 10 nM",0.00442 ± 0.0003
same,peptide microarray binding signal,"[2]; peptide region: H2B 1-13, peptide modifications: H2BK5ac H2BS6ph, binder concentration: 100 nM",0.00872 ± 0.0029
same,peptide microarray binding signal,[3]; [9],0.00217 ± 0.0016
same,peptide microarray binding signal,[3]; [10],0.000628 ± 1.3e-05
same,peptide microarray binding signal,[4]; [9],0.000332 ± 2.6e-05
same,peptide microarray binding signal,[4]; [10],0.000865 ± 2.4e-05
PEPAKSAPAPKKG [H2B 1-13 P E P A K Sph A P A P K K G],peptide microarray binding signal,"[1]; peptide region: H2B 1-13, peptide modifications: H2BS6ph, binder concentration: 50 nM",0.00342 ± 3.7e-05
same,peptide microarray binding signal,"[1]; peptide region: H2B 1-13, peptide modifications: H2BS6ph, binder concentration: 500 nM",0.00543 ± 0.00012
same,peptide microarray binding signal,"[2]; peptide region: H2B 1-13, peptide modifications: H2BS6ph, binder concentration: 10 nM",0.00346 ± 0.00017
same,peptide microarray binding signal,"[2]; peptide region: H2B 1-13, peptide modifications: H2BS6ph, binder concentration: 100 nM",0.00425 ± 0.00022
same,peptide microarray binding signal,[3]; [11],0.00245 ± 6.6e-05
same,peptide microarray binding signal,[3]; [12],0.000799 ± 8.3e-06
same,peptide microarray binding signal,[4]; [11],0.00068 ± 1e-05
same,peptide microarray binding signal,[4]; [12],0.000923 ± 9.6e-06
RAKAKTRSSRAGL [H2A 11-23 R A Kac A Kac T R S S R A G L],peptide microarray binding signal,"[1]; peptide region: H2A 11-23, peptide modifications: H2AK13ac H2AK15ac, binder concentration: 50 nM",0.00307 ± 8.1e-05
same,peptide microarray binding signal,"[1]; peptide region: H2A 11-23, peptide modifications: H2AK13ac H2AK15ac, binder concentration: 500 nM",0.00481 ± 0.00022
same,peptide microarray binding signal,"[2]; peptide region: H2A 11-23, peptide modifications: H2AK13ac H2AK15ac, binder concentration: 10 nM",0.0034 ± 8e-05
same,peptide microarray binding signal,"[2]; peptide region: H2A 11-23, peptide modifications: H2AK13ac H2AK15ac, binder concentration: 100 nM",0.00227 ± 5.8e-05
same,peptide microarray binding signal,[3]; [13],0.000359 ± 1.5e-05
same,peptide microarray binding signal,[3]; [14],0.000628 ± 6.7e-06
same,peptide microarray binding signal,[4]; [13],0.000529 ± 5.7e-05
same,peptide microarray binding signal,[4]; [14],0.000577 ± 1.6e-05
